# ERG Ets-DNA blk – inhibitors of human ERG Ets domain-DNA interaction; 370,000 tested, 0.028% active; P11308; AID 624246; Potency, µM (series often up to 76.9 µM), inactives show at the highest dose FP activity, negative = inhibition, usual class: inhibitors; fluorescence polarization, His-ERG Ets domain / labelled DNA; active means well fitted inhibition curve with a large enough effect in the polarisation, with a control signal flat; inconclusive means small, poorly fitted or top-dose-only effect, or effect the other way, or a change in a side signal; inactive means no such curve, though single readings can be large or run the other way; the % refers to the polarisation;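 further: polarization taken with two DNA probes labelled with fluorescein and Texas red; potency means the concentration at half of the fitted maximal effect; % of control where 0% means no effect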
#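 His-tagged ERG Ets domain (1 uM in the protein solution; 300mM KCl, 50mM Tris-HCl, 1mM EDTA, 1mM DTT, pH 7.5) received compound, then a probe mix of 5 nM fluorescein-DNA and 100nM Texas-615-DNA. Fluorescence polarization was read for both dyes.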
# D1 ag – human D1 receptor agonism | P21728 | HEK293 T-REx D1 cells, calcium flux, agonist mode | activation, % at 2 µM | 360,000 tested, 1% active | AID 504660; in the data active means activation above about 30%; further: 0% is about no effect
# Target sequence (P21728 whole entry, looked up): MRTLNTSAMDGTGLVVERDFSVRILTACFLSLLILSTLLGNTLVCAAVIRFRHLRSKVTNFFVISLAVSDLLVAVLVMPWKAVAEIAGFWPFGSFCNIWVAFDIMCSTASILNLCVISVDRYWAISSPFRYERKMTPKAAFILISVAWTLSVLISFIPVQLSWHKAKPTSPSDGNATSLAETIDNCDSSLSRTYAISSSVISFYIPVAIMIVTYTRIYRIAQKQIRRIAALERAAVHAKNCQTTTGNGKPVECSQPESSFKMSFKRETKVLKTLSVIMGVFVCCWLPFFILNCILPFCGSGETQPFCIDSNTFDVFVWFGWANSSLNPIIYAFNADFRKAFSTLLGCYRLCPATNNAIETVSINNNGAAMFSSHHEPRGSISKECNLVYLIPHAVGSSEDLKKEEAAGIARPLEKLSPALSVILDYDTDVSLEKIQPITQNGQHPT
#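 Inducible HEK293 T-REx D1 cells, force-coupled to calcium signalling, were plated at 4000 cells/well with tetracycline and held overnight at 30 C. After no-wash calcium dye loading, compound-evoked calcium rise over 180 s flagged agonists.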
# DRD3 antagonist – antagonists of human D3 dopamine receptor | P35462 | D3R cells, DiscoveRx beta-arrestin luminescence, antagonist mode; hits give low values | max response, negative = inhibition, % | 360,000 tested, 2.5% active; in the data active means max response below about -50%; inconclusive means no clear call, values can overlap the other calls; further: on the % scale 0 is the no-effect control and ±100 the full control effect
#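 Cells expressing the human receptor were seeded at 1500 cells/well, incubated overnight at 37 degrees C in 5% CO2, then exposed to library compounds with dopamine controls for 90 minutes at 37 degrees C before luminescent detection.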
# D1 PAM – enhances dopamine response at the human D1 receptor; P21728; HEK293 TREx D1 cells, calcium flux, dopamine EC20 potentiation; potentiation, % at 10 µM; 360,000 tested, 0.036% active; AID 504651; in the data active means potentiation above about 30%; further: 0% is about no effect
# DRD3 agonist – activates the human D3 dopamine receptor; P35462; D3R DiscoveRx beta-arrestin cells, luminescence, 90 min; 410,000 tested, 0.58% active; max activation, %; in the data active means max activation above about 30%; further: 0% is about no effect
#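 Cells at 1500/well, incubated overnight, then treated with pinned compounds (dopamine as control) for 90 min at 37 degrees C. DiscoveRx reagent added for 30 - 60 minutes at room temperature; luminescence read.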
# D1 antag – blocks dopamine activation of the human D1 receptor | HEK293 TREx D1 cells, calcium flux, dopamine EC80; hits give low values | 360,000 tested, 3.2% active | P21728 | activity change, negative = inhibition, % at 10 µM; in the data active means activity change below about -30%; further: on the % scale 0 is the no-effect control and ±100 the full control effect
#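 Compound effects on dopamine-evoked calcium signalling were measured in tetracycline-induced HEK293 Trex D1 cells. Dopamine at EC80 followed a 180 s compound pre-read, and fluorescence was tracked kinetically for 180 s more.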
# Starred values were filed as active, the others as inactive; ? = inconclusive; · = no result given. Shown are actives, neighbours in structure and some others; about 6.1% of the full set was active somewhere.
SMILES,ERG Ets-DNA blk,D1 ag,DRD3 antagonist,D1 PAM,DRD3 agonist,D1 antag
CCOC(=O)N1CCN(C(=O)c2cn(C)c(=O)c3c2c2ccccc2n3C)CC1,5.8%,1.8,-18.0,-0.1,20.0,-3.3
CC(=O)Nc1ccc(NC(=O)CSc2nnc(N)n2-c2ccccc2)cc1,4.4%,·,-8.8,·,4.5,·
Cc1ccccc1OCC(=O)NCC(=O)N/N=C/C=C/c1ccccc1,·,-1.2,·,0.1,·,·
Nc1nonc1C(=O)NCCNCc1ccccc1,2.1%,4.1,-0.3,2.5,-13.2,-46.6*
C=C(c1ccc(OCCO)cc1)c1ccc(OCCO)cc1,-3.3%,2.1,9.6,1.1,2.4,4.9
Clc1ccc2nc(-c3ccccn3)c(Nc3ccc4c(c3)OCO4)n2c1,81.4%,1.1,-59.7*,-1.9,-17.5,1.2
CCCN(CCC)CCNC(=O)C1CCCN(S(=O)(=O)c2ccc3c(c2)oc(=O)n3C)C1 (stereo not drawn),0.2%,0.8,-17.7,1.4,46.4*,-0.4
COc1cccc(N=Nc2ccc(O)c3ncccc23)c1,2.1%,16.7,-109.7*,-4.0,-29.1,-20.9
COc1ccc(-c2cc(C(=O)NCc3ccccc3)no2)cc1OC,13.0%,37.3*,9.3,-0.1,-9.1,2.0
Cc1[nH]c2ccccc2c1C(=O)C(=O)NC1CC(=O)N(c2ccccc2)C1 (stereo not drawn),-4.7%,3.2,·,1.4,-6.3,·
N#Cc1ccc(OCC(O)CN2CCN(CC(O)COc3ccc(C#N)cc3)CC2)cc1 (stereo not drawn),4.0%,11.7,-11.6,·,-8.7,-15.2
COc1ccc(Cn2c(=O)[nH]c3cc(C(=O)N4CCN(c5cc(C)ccc5C)CC4)ccc3c2=O)cc1,-5.4%,0.3,·,-0.6,4.1,4.8
COc1ccc(OCC(=O)N2CCN(S(=O)(=O)c3ccc(Cl)s3)CC2)cc1,2.1%,4.9,-23.3,-1.6,-0.8,-1.0
COC(=O)C1CCN(Cc2cc(=O)oc3cc(OC)ccc23)CC1,-0.4%,3.2,-16.5,-8.0,33.7*,-4.6
Cc1cc(=O)oc2c3c(cc(OCC(=O)NC4CC4)c12)OC(C)(C)CC3,15.8%,0.5,0.2,1.2,-20.5,18.3
COc1ccc(C(=O)NC2CC2)cc1OC1CCN(Cc2ccc(Cl)cc2)CC1,4.8%,5.6,-0.6,-19.2,-9.0,-57.7*
CC(C)CCn1nnnc1C(c1ccc(F)cc1)N1CCN(C(=O)c2ccco2)CC1 (stereo not drawn),4.9%,0.7,-75.8*,6.0,0.5,10.5
CN1CCN(c2nc(NCc3ccco3)nc(N)c2[N+](=O)[O-])CC1,2.4%,2.3,-80.4*,-3.6,-17.9,-5.7
COC(=O)C1CCN(c2nc3ccccc3nc2C(C#N)C(=O)NCCc2ccccc2)CC1 (stereo not drawn),-13.6%,2.4,31.0,-1.1,-7.8,-35.3*
O=P(O)(O)C(Sc1ccc(Cl)cc1)P(=O)(O)O,·,·,·,·,2.6,·
COc1ccc(C(CCN)c2ccc3c(c2)OCO3)cc1 (stereo not drawn),2.2%,3.3,-3.8,-1.1,-0.5,-3.3
CC(=O)c1cc2cccc(OC3(C)CCN(Cc4ccc5ccccc5c4)C3)c2o1 (stereo not drawn),·,·,-69.7*,·,-16.0,·
CC(C)(C)NC(=O)C1CCN(c2nc3ccccc3nc2C(F)(F)F)CC1,0.9%,1.7,·,-2.7,3.3,3.6
NNC(=O)CN1C(=O)Nc2ccc(Br)cc2C1c1ccccc1 (stereo not drawn),·,-0.4,-10.7,-5.3,-2.6,10.2
Nc1cc(C(=O)OCC(=O)NCCC2=CCCCC2)ccc1Cl,6.7%,·,-24.6,·,-19.9,·
SMILES,ERG Ets-DNA blk,D1 ag,DRD3 antagonist,D1 PAM,DRD3 agonist,D1 antag
O=C(N/N=C/c1cc([N+](=O)[O-])ccc1O)c1ccncc1,8.9%,0.1,?,0.4,-6.8,8.0
Clc1cccc(N2CCN(Cc3ccc(Br)o3)CC2)c1,2.5%,1.1,-60.2*,-7.5,-26.8,-2.2
CCN1CCCC1CNC(=O)c1ccc(Sc2ccccc2Cl)c([N+](=O)[O-])c1 (stereo not drawn),-13.6%,14.3,-75.0*,-14.2,-14.6,1.9
O=C(CCC(=O)Nc1ccc(F)cc1)N/N=C/c1ccc(O)cc1O,-2.4%,-2.8,2.9,0.2,1.0,0.1
Cc1ccc(C)c(N2CCN(CCCNC(=O)C3COc4ccccc4C3)CC2)c1 (stereo not drawn),-1.7%,63.3*,·,-0.1,-17.1,-26.1
CCOc1ccc([C@@H]2CC=C(C(=O)O)[C@H](c3ccc(Cl)cc3)N2S(=O)(=O)c2ccc(C)cc2)cc1,-20.8%,-1.6,-72.8*,-3.3,-30.4,0.7
COc1ccc(NC(=O)/C(Cl)=C(/Cl)S(=O)Cc2ccccc2)cn1 (stereo not drawn),3.3%,-0.6,-131.4*,3.4,-27.9,14.8
COc1cc(/C=C/C(=O)CC(=O)/C=C/c2ccc(O)c(OC)c2)ccc1O,155.5%,333.6*,-2.6,-2.1,-12.0,-58.7*
COc1ccc(/C=C/C(=O)c2ccc([N+](=O)[O-])o2)cc1OC,-6.2%,-0.2,?,3.9,-28.8,3.9
N#Cc1c(-c2cccc(Br)c2)cc(-c2ccco2)[nH]c1=O,21.9%,5.2,6.0,1.8,10.3,0.0
O=c1c2cc([N+](=O)[O-])ccc2sn1-c1ccccc1,·,·,-94.0*,·,-19.4,·
CCN1C(=O)/C(=C/c2ccc(N3CCCC3)cc2)NC1=S,?,241.7*,-13.6,10.5,2.5,-52.5*
O=C(CCCN1C(=O)/C(=C\c2cccs2)SC1=S)NNC(=O)c1cccnc1,25.0%,2.5,1.9,-8.2,-4.6,-13.0
O=[N+]([O-])c1cccc(CN2CCCCCC2)c1,2.4%,14.2,-55.0*,0.8,-25.3,12.8
Cc1oc(-c2ccccc2Cl)nc1CS(=O)CC(=O)NCc1cccs1 (stereo not drawn),6.4%,-1.4,-19.6,-2.2,4.1,3.6
CCCC1=NN2C(=N)/C(=C\c3ccc(SCc4ccco4)o3)C(=O)N=C2S1,?,63.0*,-10.8,-2.5,2.7,3.0
CC[C@@H](C(=O)O)[C@@H]1O[C@@H]([C@@H](C)[C@H](O)[C@H](C)C(=O)[C@H](CC)[C@H]2O[C@]3(C=C[C@@H](O)[C@]4(CC[C@@](C)([C@H]5CC[C@](O)(CC)[C@H](C)O5)O4)O3)[C@H](C)C[C@@H]2C)[C@@H](C)C[C@@H]1C,·,·,·,·,54.2*,·
COC(=O)c1ccc2nc(-c3cccc(Cl)c3)c(Cc3ccccc3OC)n2c1,·,·,6.9,·,-6.1,·
C=CCNC(=O)COC(=O)c1ccc(Cl)c(S(N)(=O)=O)c1,6.9%,2.6,?,-15.3,-2.3,-37.1*
Cc1ccccc1C(=O)Nc1nnc(S(=O)(=O)N(C)Cc2ccccc2)s1,-11.0%,5.5,·,-3.0,-11.5,-26.4
COc1ccc(-n2c(-c3ccco3)nc3c(cnn3-c3ccc(C)cc3)c2=O)cc1,-4.6%,5.1,12.9,-3.2,4.6,-1.8
COc1ccc(C)c2sc(NC(=O)c3ccc(S(=O)(=O)N4CCCC4)cc3)nc12,-1.1%,0.8,·,-1.1,5.4,-3.7

# Assay outcomes: PubChem, National Center for Advancing Translational Sciences (NCATS)
